Pf growth 48h = inhibits P. falciparum growth in the first generation, 48 h; hit rate 5.9% among 310,000; P. falciparum luciferase growth in erythrocytes, 48 h; Potency, µM (series often up to 28.7 µM), actives largely listed as inhibitors
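Parasite viability was followed by luminescence of a genomically integrated firefly luciferase. Cultures held 0.1% parasitemia at 2% hematocrit (final), incubated under 5% CO2 at 37 C.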
VACV mCherry inh = vaccinia inhibition (mCherry reporter); Vaccinia virus mCherry reporter infection, fluorescence; Potency, µM (titrated, usually from 36.5 µM), actives largely listed as inhibitors; hit rate 0.63% among 310,000; calls by dose curve; tested in A549 cells; further: nearly all actives have a fitted effect of over 35% in size
Pf growth 96h = P. falciparum growth inhibition at 96 hour, primary screen for plastid delayed-death inhibitors. AID 504834. Potency, µM (highest dose often 28.7 µM), usual class: inhibitors. P. falciparum luciferase reporter growth, 96 h. hit rate 6.9% among 320,000
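Two-generation exposure (96 h) targets delayed-death phenotype. Reporter parasites carrying integrated firefly luciferase, in red cells at 2% hematocrit and 0.05% parasitemia final, kept at 37 C, 5% CO2; luminescence loss indicates inhibition.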
VACV Venus inh = inhibitors of vaccinia virus (Venus reporter); AID 720580; Vaccinia virus Venus reporter expression, fluorescence; hit rate 0.46% among 330,000; Potency, µM (top dose mostly 36.5 µM), hits mostly inhibitors; calls by dose curve; tested in A549 cells; further: nearly all actives have a fitted effect of over 30% in size
AMA1-RON2 inh = AMA1-RON2 (P. falciparum) interaction inhibition. AlphaScreen AMA1-biotinylated RON2 peptide binding. Potency, µM (top dose mostly 58.2 µM), hits mostly inhibitors. hit rate 0.2% among 360,000; further: nearly all actives have a fitted effect of over 45% in size
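AMA1 (3D7) with his tag at 25 nM final met compounds first, then biotinylated RON2 peptide at 25 nM; detection used donor plus acceptor beads, 10 µg/mL apiece, read by AlphaScreen after 30 min at room temperature.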
Large screens that a line does not name were inactive. In the library only some 8.7% were active in any assay of this set; here they are far more common. Unless noted, the call rests on the fitted dose curve; in most records, active means well fitted curve in the direction sought with a large enough effect; inconclusive means small, poorly fitted or top-dose-only effect, or another doubt; inactive means no such curve, though single readings can be large; an effect the other way counts as inactive or inconclusive.

Cc1cccc[n+]1CC(=O)/C=C1\N(C)c2ccccc2C1(C)C	Pf growth 48h 2.9µM, Pf growth 96h 2.9µM
CCOC(=O)Cc1nc2ccccc2[nH]1	Pf growth 96h 12µM (no result: VACV mCherry inh, VACV Venus inh)
COc1ccc(N(C)S(=O)(=O)c2cccc(C(=O)N3CCN(S(=O)(=O)c4ccc(C)cc4)CC3)c2)cc1	Pf growth 48h 5.86µM, Pf growth 96h 2.62µM
O=C(O)Cc1c(C(=O)O)nnn1-c1cccc(C(F)(F)F)c1	Pf growth 96h inconclusive
COc1ccc(-c2nn(-c3ccccc3)cc2C(=O)N2CCN(S(=O)(=O)c3cccc(F)c3)CC2)cc1	Pf growth 48h 10µM, Pf growth 96h inconclusive
COc1ccc(CNC(=O)C2CCN(S(=O)(=O)c3cccc4nonc34)CC2)cc1OC	none (no result: Pf growth 48h, Pf growth 96h, AMA1-RON2 inh)
CCc1nnc(NC(=O)c2ccc(NC(=O)C(C)C)cc2)s1	none (no result: VACV mCherry inh, VACV Venus inh)
Cc1ccc(C)c(CN2C(=O)C3CCCN3c3ccc(C#N)cc32)c1 (stereo not given)	Pf growth 48h inconclusive, Pf growth 96h 9.3µM (no result: VACV mCherry inh, VACV Venus inh)
c1ccc(Sc2cccc3ccccc23)c(CNC2=NCCN2)c1	Pf growth 48h 1.17µM, Pf growth 96h 0.928µM
COc1ccc(OC)c(CNS(=O)(=O)c2ccc(-c3cc(C(F)(F)F)on3)s2)c1	none (no result: Pf growth 48h, Pf growth 96h, AMA1-RON2 inh)
CC(=O)c1ccc(NC(=O)C(C)Oc2ccc(N(C)S(=O)(=O)c3ccc(C)cc3)cc2)cc1 (stereo not given)	Pf growth 48h 14.7µM, Pf growth 96h 13.1µM (no result: VACV mCherry inh, VACV Venus inh)
CC(=O)c1cccc(NC(=O)c2ccc(N(C)S(=O)(=O)c3ccc(C)cc3)cc2)c1	Pf growth 48h inconclusive, Pf growth 96h 8.28µM (no result: VACV mCherry inh, VACV Venus inh)
CCc1ccccc1N(CC)C(=O)c1cc2c(s1)-c1ccccc1OC2	none (no result: Pf growth 48h, Pf growth 96h, AMA1-RON2 inh)
CC(=NNC(=O)c1ccccc1N)c1ccccc1O	VACV mCherry inh inconclusive, VACV Venus inh inconclusive (no result: Pf growth 48h, Pf growth 96h)
CN1/C(=C\C(=O)C[n+]2ccc(C(=O)c3ccccc3)cc2)C(C)(C)c2ccccc21	Pf growth 48h 2.1µM, Pf growth 96h 7.4µM, VACV Venus inh inconclusive
O=C(Nc1ccccc1N1CCOCC1)c1cc(-c2ccncc2)nc2ccccc12	Pf growth 48h inconclusive, Pf growth 96h 8.28µM
COc1ccccc1CNC(=O)C(C)n1nc(C)c2c(C)n(-c3ccccc3)nc2c1=O (stereo not given)	Pf growth 48h inconclusive, Pf growth 96h inconclusive
CC(C)CC(=O)Nc1ccc(C(=O)OCc2cc(=O)n3nc(C(C)C)sc3n2)cc1	none (no result: Pf growth 48h, Pf growth 96h, AMA1-RON2 inh)
Cc1oc(-c2ccc(Cl)cc2)nc1CN1C(=O)CN=C(c2ccccc2)c2cc(Cl)ccc21	none (no result: Pf growth 48h, Pf growth 96h, AMA1-RON2 inh)
Clc1cccc(C(c2ccc3nc[nH]c3c2)n2ccnc2)c1 (stereo not given)	Pf growth 48h 13.5µM, Pf growth 96h 5.36µM (no result: VACV mCherry inh, VACV Venus inh, AMA1-RON2 inh)
CCCCN1C(=O)CC(Sc2ncccc2C(=O)O)C1=O (stereo not given)	none
Cc1nc(Oc2ccccc2C)c2oc3ccccc3c2n1	none (no result: Pf growth 48h, Pf growth 96h, AMA1-RON2 inh)
Cc1ccc(NC(=O)Nc2nnc(CSCCOc3ccc(Cl)cc3)s2)cc1	Pf growth 96h inconclusive
CN(C)c1ccc(N=Nc2nccs2)cc1	VACV mCherry inh inconclusive, AMA1-RON2 inh 11µM (no result: Pf growth 48h, Pf growth 96h)
COCCN1CCN(C(=O)c2cnn(-c3nccc(-c4ccccc4OC)n3)c2-c2ccco2)CC1	none (no result: Pf growth 48h, Pf growth 96h, AMA1-RON2 inh)
Cc1ccc2ncc(C(=O)Nc3ccc(F)cc3F)c(=O)n2c1	none (no result: Pf growth 48h, Pf growth 96h, AMA1-RON2 inh)
COc1ccc(C(=O)NCc2nnc(SCC(=O)N3CCCCC3)o2)cc1OC	Pf growth 96h 3.3µM (no result: Pf growth 48h)
CCC(=O)NC(c1cc(Cl)c2cccnc2c1O)C(C)C (stereo not given)	Pf growth 48h 2.9µM, Pf growth 96h 13µM (no result: VACV mCherry inh, VACV Venus inh, AMA1-RON2 inh)
CN1CCN(CC(=O)Nc2c(C(=O)C3CC3)oc3ccccc23)CC1	none (no result: VACV mCherry inh, VACV Venus inh)
O=C(Nc1ncc(Cc2ccc(C(F)(F)F)cc2)s1)c1ccc(-c2cccc([N+](=O)[O-])c2)o1	Pf growth 48h inconclusive, VACV mCherry inh inconclusive, Pf growth 96h 0.37µM
CCN(CC)S(=O)(=O)c1ccc(N2CCOCC2)c(NC(=O)c2cc(-c3ccccn3)nc3ccccc23)c1	Pf growth 48h 1.85µM, VACV mCherry inh inconclusive, Pf growth 96h 8.28µM
Cc1ccc(C)c(N2CCN(C(=O)C3CCN(S(=O)(=O)c4ccc5[nH]c(=O)oc5c4)CC3)CC2)c1	none (no result: Pf growth 48h, Pf growth 96h, AMA1-RON2 inh)
COc1ccc(NC(=O)c2cnc(Nc3ccc(C)c(Cl)c3)c3ccccc23)c(OC)c1	none (no result: Pf growth 48h, Pf growth 96h, AMA1-RON2 inh)
CCC1(c2ccccc2)C(=O)N(C(=O)OC(C)(C)C)N1C(=O)OC(C)(C)C (stereo not given)	Pf growth 48h 13.1µM, Pf growth 96h inconclusive
